± gives the standard deviation of the averaged measurements.
Tested on: Caenorhabditis elegans N2 infected with Nematocida parisii ERTm1
Assay: progeny production relative to DMSO uninfected control; higher = more progeny despite microsporidia infection (inhibition of infection with low host toxicity)
Details: infection time 6 days; 40 µM
Experimental: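 Bleach-synchronised C. elegans N2 L1 larvae (100 per well) were grown in 96-well plates in K-medium with 5x E. coli OP50 and 15,000 N. parisii spores/uL, plus Pandemic Response Box compound at 100 uM or 40 uM (1% DMSO), for 6 days at 21 C with shaking. Worms were stained with Rose Bengal, scanned on a flatbed scanner and counted with WorMachine. Progeny production is given as % of the DMSO uninfected control (triplicate wells), so higher values mean the compound restores progeny despite infection.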

Point of comparison: `Nc1nc2c(ncn2COCCO)c(=O)[nH]1`, progeny production 6.44 ± 2.2%. Against it:
- CC(=O)NC[C@H]1CN(c2ccc(N3CCSCC3)c(F)c2)C(=O)O1 — within error, 6.06 ± 3.1%
- CC1(C)Cc2c(C#N)c(SCCc3ccccc3)nc(N3CCOCC3)c2CO1 — within error, 3.65 ± 0.7%
- NC1C2CC3CC(C2)CC1C3 (stereo not given) — within error, 4.96 ± 2.6%
- C[C@H]1[C@@H](c2cccc(C(F)(F)F)c2)OC(=O)N1C(=O)NCc1cncc2ccccc12 — lower, 2.28 ± 1.4%
- Nc1nc(=O)[nH]cc1F — within error, 5.01 ± 1.2%
- O=c1[nH]cnc2c1ncn2[C@H]1CC[C@@H](CO)O1 — within error, 6.61 ± 0.81%
- NC[C@H]1OB(O)c2c(OCCCO)cccc21 — within error, 4.23 ± 2.7%
- Oc1cc(-c2cccc3ccccc23)[nH]n1 — lower, 2.92 ± 0.16%
- O=C(O)C[C@H]1CC[C@H](c2ccc(-c3ccc(Nc4ccc(C(F)(F)F)nc4)cn3)cc2)CC1 — within error, 4.2 ± 3.2%
- NC(=O)c1c(N)sc2c1CCCCC2 — within error, 3.71 ± 1.1%
- Nc1nc(O)c2ncn([C@@H]3O[C@H](CO)[C@@H](O)[C@H]3F)c2n1 — within error, 4.36 ± 1.3%
- CC(=O)N[C@H](C)C(=O)N[C@H](Cc1ccccc1)C(=O)O — within error, 9.08 ± 7.2%
- O=[N+]([O-])/C(Br)=C/c1ccc(Br)o1 — within error, 5.77 ± 1.4%
- CC(C)(C)c1cccc(-c2nc3cc(C(=N)N)ccc3[nH]2)c1O — lower, 2.13 ± 0.25%
- O=C(Nc1ncc(Cc2cccc3ccccc23)s1)C1CCCCC1 — within error, 8.93 ± 0.69%
- O=C1CCC(N2C(=O)c3ccccc3C2=O)C(=O)N1 (stereo not given) — within error, 9.53 ± 5.1%
- Cc1ccn2c(C(=O)NCc3ccccc3)c(C)nc2c1 — within error, 9.26 ± 8.6%
- N#CCN1C(=O)COc2cc(F)c(N3C(=O)c4ccccc4C3=O)cc21 — within error, 3.98 ± 0.99%
- Cn1cncc1[C@@](N)(c1ccc(Cl)cc1)c1ccc2c(c1)c(-c1cccc(Cl)c1)cc(=O)n2C — lower, 2.71 ± 0.38%

Same assay, conditions: infection time 6 days; 100 µM

Point of comparison: `CC(=O)NC[C@H]1CN(c2ccc(N3CCSCC3)c(F)c2)C(=O)O1`, progeny production 10.4 ± 6.2%. Against it:
- CC1(C)Cc2c(C#N)c(SCCc3ccccc3)nc(N3CCOCC3)c2CO1 — within error, 18.8 ± 15%
- NC1C2CC3CC(C2)CC1C3 (stereo not given) — within error, 13.2 ± 3.6%
- C[C@H]1[C@@H](c2cccc(C(F)(F)F)c2)OC(=O)N1C(=O)NCc1cncc2ccccc12 — within error, 7.48 ± 6.2%
- Nc1nc(=O)[nH]cc1F — within error, 23.7 ± 7.4%
- O=c1[nH]cnc2c1ncn2[C@H]1CC[C@@H](CO)O1 — within error, 9.85 ± 7.2%
- NC[C@H]1OB(O)c2c(OCCCO)cccc21 — within error, 6.44 ± 4.8%
- Oc1cc(-c2cccc3ccccc23)[nH]n1 — within error, 18.4 ± 18%
- O=C(O)C[C@H]1CC[C@H](c2ccc(-c3ccc(Nc4ccc(C(F)(F)F)nc4)cn3)cc2)CC1 — within error, 10.5 ± 6.4%
- NC(=O)c1c(N)sc2c1CCCCC2 — within error, 8.33 ± 4.8%
- Nc1nc(O)c2ncn([C@@H]3O[C@H](CO)[C@@H](O)[C@H]3F)c2n1 — within error, 9.71 ± 4.6%
- CC(=O)N[C@H](C)C(=O)N[C@H](Cc1ccccc1)C(=O)O — within error, 10 ± 3.2%
- O=[N+]([O-])/C(Br)=C/c1ccc(Br)o1 — higher, 26.4 ± 9.5%
- CC(C)(C)c1cccc(-c2nc3cc(C(=N)N)ccc3[nH]2)c1O — within error, 20.4 ± 23%
- O=C(Nc1ncc(Cc2cccc3ccccc23)s1)C1CCCCC1 — within error, 13 ± 5.7%
- Nc1nc2c(ncn2COCCO)c(=O)[nH]1 — within error, 8.34 ± 8.3%
- O=C1CCC(N2C(=O)c3ccccc3C2=O)C(=O)N1 (stereo not given) — within error, 13.3 ± 8.9%
- Cc1ccn2c(C(=O)NCc3ccccc3)c(C)nc2c1 — within error, 13.1 ± 10%
- N#CCN1C(=O)COc2cc(F)c(N3C(=O)c4ccccc4C3=O)cc21 — within error, 15.2 ± 12%
- Cn1cncc1[C@@](N)(c1ccc(Cl)cc1)c1ccc2c(c1)c(-c1cccc(Cl)c1)cc(=O)n2C — within error, 8.73 ± 2.4%

— the supplement of paper PMC10732440
